Inconclusive results are not listed. Calls of active or inactive are those of the source. How the source made its calls, unless noted: active means hit-call score of the fitted dose curve at least 0.9, where 1 is the maximum; inactive means score below 0.9.
Experiments:
[1] = UKN5_HCS_SBAD2_cell_viability: Viability Assessment in the University of Konstanz (UKN) Leist Lab Neurite Outgrowth Assay in human iPSC-derived immature Dorsal Root Ganglia Neurons (UKN5) (AID 2284056)
How it was run: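 iPSC-derived immature peripheral neurons (SBAD2) seeded on Matrigel with CHIR99021, SU5402 and DAPT, dosed 1 h later for 24 h. Viability from Hoechst H-33342 and calcein-AM live staining, high-content imaging; bidirectional fit versus DMSO.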

[2] = UKN5_HCS_SBAD2_neurite_outgrowth: University of Konstanz (UKN) Leist Lab Neurite Outgrowth Assay in human iPSC-derived immature Dorsal Root Ganglia Neurons (UKN5) (AID 2284070); conditions: actives raise or lower the signal
How it was run: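 Neurite outgrowth is quantified as calcein-AM-labelled neurite area in human iPSC-derived peripheral neurons treated for 24 h, starting 1 h after plating in medium with CHIR99021 (1.5 uM), SU5402 (5 uM) and DAPT (5 uM).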

[3] = UKN2_HCS_IMR90_neural_migration: University of Konstanz (UKN) Leist Lab Neural Crest Cell Migration Assay in human induced IMR90 Pluripotent Stem Cells (UKN2) (AID 2284204); conditions: actives raise or lower the signal
How it was run: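 Stopper-exclusion migration (cMINC), human iPSC-derived neural crest cells; N2-S + EGF/FGF; compound added 24 h post-stopper removal, 24 h exposure. Readout: calcein-AM/Hoechst 30 min, HCS fluorescence imaging; bidirectional fitting, DMSO baseline.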

[4] = UKN4_HCS_LUHMES_neurite_outgrowth: University of Konstanz (UKN) Leist Lab Neurite Outgrowth Assay in human LUHMES cells (UKN4) (AID 2284206); conditions: actives raise or lower the signal
How it was run: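 Neurite area in dopaminergic-model LUHMES neurons is measured by high-content imaging of calcein-AM after 24 h treatment starting shortly after day-2 replating; Hoechst staining tracks viability.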

[5] = IUF_NPC1b_proliferation_BrdU_72hr: Leibniz Research Institute for Environmental Medicine (IUF) 72-hour Neural Progenitor Cell Bromodeoxyuridine (BrdU) Proliferation Assay (NPC1b) (AID 2284207)
How it was run: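 Luminescent BrdU ELISA measured DNA synthesis during the last 16 h of a 72 h exposure of primary human neural progenitor spheres grown with EGF and FGF. Signal was fitted relative to DMSO controls.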

[6] = IUF_NPC1a_proliferation_area_72hr: Leibniz Research Institute for Environmental Medicine (IUF) 72-hour Neural Progenitor Cell Proliferation Area Assay (NPC1a) (AID 2284208)
How it was run: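 Measured in 3D suspension: each well held one primary hNPC sphere grown with EGF and FGF at pH 7.2-7.6. Compound stayed on for 72 h, then area was imaged; spheres lacking growth factors defined reduced proliferation.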

[7] = IUF_NPC1_viability_72hr: Viability Assessment at 72 hours in the Leibniz Research Institute for Environmental Medicine (IUF) Neural Progenitor Cell Proliferation Assay (NPC1) (AID 2284209)
How it was run: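 Three-day continuous exposure of human neural progenitor spheres under EGF/FGF-driven proliferation; cell viability scored by alamar blue signal versus DMSO.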

[8] = CCTE_Mundy_HCI_Cortical_Synap_Neur_Matur_NeuriteSpotCountPerNeuriteLength: CCTE's Synaptogenesis and Neurite Maturation Assay in rat cortical cells for Neurite Spot Count per Neurite Length, Mundy Lab (AID 2284210)
How it was run: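 Read-out: synaptophysin puncta counted along MAP2-stained neurites, normalised to neurite length, by automated high-content imaging. Rat cortical cells; AraC DIV 5; chemical dosing DIV 7; termination DIV 12. DMSO baseline.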

[9] = CCTE_Mundy_HCI_Cortical_NOG_NeuriteLength: CCTE's Neurite Outgrowth Assay in rat cortical cells for Neurite Length, Mundy Lab (AID 2284213);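 further: neurites imaged about 48 to 50 h after chemical exposure began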
How it was run: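 First, rat primary cortical cells were plated and, 2 h later, given test chemical as a 1/10 dilution. Finally, βIII-tubulin immunostaining enabled automated imaging of neurite length.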

[10] = CCTE_Mundy_HCI_Cortical_Synap_Neur_Matur_NeuriteSpotCountPerNeuron: CCTE's Synaptogenesis and Neurite Maturation Assay in rat cortical cells for Neurite Spot Count per Neuron Count, Mundy Lab (AID 2284215)
How it was run: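 Developing rat cortical neurons, with glia suppressed by AraC, are exposed to chemicals from DIV 7 to DIV 12. Automated fluorescence imaging of MAP2-labelled neurites and synaptophysin puncta yields a count per neuron, normalised against DMSO wells.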

[11] = CCTE_Mundy_HCI_Cortical_Synap_Neur_Matur_SynapseCount: CCTE's Synaptogenesis and Neurite Maturation Assay in rat cortical cells for Synapse Count, Mundy Lab (AID 2284218)
How it was run: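 Endpoint: synapses/neuron by HCI (synaptophysin puncta on MAP2-labelled neurites, Hoechst nuclei). Rat primary cortical cells, AraC DIV 5, dosed DIV 7, fixed DIV 12; DMSO negative control.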

[12] = CCTE_Mundy_HCI_hN2_NOG_NeuriteCount: CCTE's Neurite Outgrowth Assay in human hN2 cells for Neurite Count, Mundy Lab (AID 2284219; active means hit-call score of the fitted dose curve at least 0.9, where 1 is the maximum)
How it was run: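 In this morphology assay, hNP1-derived neurons received test chemical 2 h post-plating and were fixed two days later in warm paraformaldehyde/sucrose containing Hoechst 33342. Neurites, labelled by rabbit anti-βIII-tubulin (1:800) and Alexa Fluor-488 (1:500), were counted automatically.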

[13] = CCTE_Mundy_HCI_hN2_NOG_NeuriteLength: CCTE's Neurite Outgrowth Assay in human hN2 cells for Neurite Length, Mundy Lab (AID 2284220; active means hit-call score of the fitted dose curve at least 0.9, where 1 is the maximum)
How it was run: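 Read-out is neurite length from high-content imaging of βIII-tubulin/Alexa Fluor-488-labelled neurons, referenced to DMSO controls.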

[14] = CCTE_Mundy_HCI_hN2_NOG_NeuronCount: CCTE's Neurite Outgrowth Assay in human hN2 cells for Neuron Count, Mundy Lab (AID 2284221; active means hit-call score of the fitted dose curve at least 0.9, where 1 is the maximum)
How it was run: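 Read-out is the number of betaIII-tubulin-positive neurons imaged by automated high-content analysis, with DMSO as negative control.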

[15] = CCTE_Mundy_HCI_Cortical_Synap_Neur_Matur_CellBodySpotCount: CCTE's Synaptogenesis and Neurite Maturation Assay in rat cortical cells for Cell Body Spot Count, Mundy Lab (AID 2284223)
How it was run: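 Chemicals were applied to AraC-treated rat primary cortical cells at DIV 7 and measured at DIV 12. Fixed cells were labelled for MAP2, synaptophysin and nuclei, and high-content imaging gave cell body synaptophysin spot counts per neuron relative to DMSO.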

[16] = UKN4_HCS_LUHMES_cell_viability: Viability Assessment in the University of Konstanz (UKN) Leist Lab Neurite Outgrowth Assay in human LUHMES cells (UKN4) (AID 2284232)
How it was run: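 Measured in replated, 2-day-differentiated LUHMES cells treated 24 h; stained 30 min with H-33342 and calcein-AM before high-content imaging.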

[17] = UKN2_HCS_IMR90_cell_viability: Viability Assessment in the University of Konstanz (UKN) Leist Lab Neural Crest Cell Migration Assay in human induced IMR90 Pluripotent Stem Cells (UKN2) (AID 2284233);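 further: cells exposed to compound for 24 h after a 24 h migration phase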
How it was run: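 Viability read as calcein-AM fluorescence by high-content imaging, Hoechst co-stain, 30 min. Human iPSC (IMR90) neural crest cells had migrated 24 h into stopper-defined gaps before 24 h chemical exposure. Fitted bidirectionally relative to DMSO.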

[18] = CCTE_Mundy_HCI_Cortical_NOG_NeuronCount: CCTE's Neurite Outgrowth Assay in rat cortical cells for Neuron Count, Mundy Lab (AID 2284236; active means hit-call score of the fitted dose curve at least 0.9, where 1 is the maximum;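 further: neurons counted by imaging betaIII-tubulin and Hoechst stained cortical cells; cells exposed to compound for about 48 hours before fixation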)
How it was run: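 Read-out: neuron number by high-content imaging of betaIII-tubulin (Alexa Fluor-488) and Hoechst-labelled rat primary cortical cells.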

[19] = CCTE_Mundy_HCI_hNP1_Casp3_7: CCTE's Caspase-Glo 3/7 Assay in human neuroprogenitor cells for Apoptosis, Mundy Lab (AID 2284240)
How it was run: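 Luminescent caspase-3/7 readout, 26.5 h post-dose, in human neural progenitor cells from WA09 embryonic stem cells. Cells grew 40–44 h at 37 °C, 5% CO2 before chemical addition. Activity analysed as signal increase over DMSO baseline.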

[20] = CCTE_Mundy_HCI_Cortical_Synap_Neur_Matur_NeuronCount: CCTE's Synaptogenesis and Neurite Maturation Assay in rat cortical cells for Neuron Count, Mundy Lab (AID 2284242; active means hit-call score of the fitted dose curve at least 0.9, where 1 is the maximum)
How it was run: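 Measured at DIV 12: fluorescently labelled neurons (Hoechst nuclei, MAP2) in rat primary cortical cultures, counted by high-content imaging. AraC suppressed glia from DIV 5; DMSO served as negative control.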

[21] = IUF_NPC2c_oligodendrocyte_migration_120hr: Leibniz Research Institute for Environmental Medicine (IUF) 120-hour Neural Progenitor Cell Migration Assay for Oligodendrocyte Migration (NPC2c) (AID 2284297);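 further: O4-positive oligodendrocyte migration distance divided by radial glia migration distance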
How it was run: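 Using fetal brain neural progenitor spheres differentiating in N2 medium at 37C, compounds were present for 120 h. Oligodendrocyte migration distance, normalized to radial glia migration, was measured from imaged O4 staining.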

[22] = IUF_NPC2a_radial_glia_migration_120hr: Leibniz Research Institute for Environmental Medicine (IUF) 120-hour Neural Progenitor Cell Migration Assay for Radial Glia Migration (NPC2a) (AID 2284298)
How it was run: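 Exposure of 0.3 mm primary hNPC spheres runs day 0 to 120 h with a half-volume medium change at day 3. Fixed cells get Hoechst staining; high-content analysis of nuclear positions yields radial glia migration distance per well, compared against DMSO controls.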

[23] = IUF_NPC2a_radial_glia_migration_72hr: Leibniz Research Institute for Environmental Medicine (IUF) 72-hour Neural Progenitor Cell Migration Assay for Radial Glia Migration (NPC2a) (AID 2284299)
How it was run: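 Spheres of human primary neural progenitors migrate on poly-D-lysine/laminin under compound exposure at 37C, 5% CO2. The 72 h radial glia migration distance comes from brightfield images, measured manually.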

[24] = IUF_NPC3_neuronal_differentiation_120hr: Leibniz Research Institute for Environmental Medicine (IUF) 120-hour Neuronal Differentiation Assay (NPC3) (AID 2284301)
How it was run: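 hNPC spheres, PDL/laminin, DMEM/F12 3:1 + 1% N2, 37C, 5% CO2; 7 concentrations + solvent control, 5 d exposure, half-change day 3. Fix 120 h; TUBB3/Hoechst ICC, CNN neuron calling; % neurons vs nuclei, DMSO-normalized.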

[25] = IUF_NPC4_neurite_length_120hr: Leibniz Research Institute for Environmental Medicine (IUF) 120-hour Neuronal Morphology Assay for Neurite Length (NPC4) (AID 2284302)
How it was run: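 hNPC spheres (0.3 mm, fetal brain GW 16-19) on PDL/laminin, DMEM:F12 3:1 + 1% N2, 37C 5% CO2; 7 concs + solvent control, day 0-5, half medium change d3; fix 120 h, TUBB3 ICC, mean neurite length um vs DMSO.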

[26] = IUF_NPC5_oligodendrocyte_differentiation_120hr: Leibniz Research Institute for Environmental Medicine (IUF) 120-hour Oligodendrocyte Differentiation Assay (NPC5) (AID 2284304; active means hit-call score of the fitted dose curve at least 0.9, where 1 is the maximum;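 further: primary human fetal neural progenitor spheres plated to migrate and differentiate; share of O4-positive cells among Hoechst nuclei found by CNN image analysis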)
How it was run: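 After plating on poly-D-lysine/laminin, fetal-derived hNPC spheres differentiated for 120 h at 37C in compound-containing N2 medium, refreshed by half on day 3. O4 immunostaining over Hoechst nuclei in the migration zone gave oligodendrocyte percentage relative to DMSO.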

[27] = IUF_NPC2-5_cytotoxicity_72hr: Cytotoxicity Assessment at 72 hours in the Leibniz Research Institute for Environmental Medicine (IUF) Neural Progenitor Cell Migration and Differentiation Assay for Cytotoxicity (NPC2-5) (AID 2284306; active means hit-call score of the fitted dose curve at least 0.9, where 1 is the maximum;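 further: LDH release into supernatant measured by resorufin fluorescence marking membrane damage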)
How it was run: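 hNPC spheres (0.3 mm), PDL/laminin, DMEM/F12 3:1 + 1% N2; cpd from d0, 7 concs + SC, DMSO max 0.1%; half-medium refresh d3. Readout: supernatant LDH via resorufin fluorescence (RFU), 72 h; gain-of-signal fit.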

[28] = IUF_NPC2-5_cytotoxicity_120hr: Cytotoxicity Assessment at 120 hours in the Leibniz Research Institute for Environmental Medicine (IUF) Neural Progenitor Cell Migration and Differentiation Assay (NPC2-5) (AID 2284307; active means hit-call score of the fitted dose curve at least 0.9, where 1 is the maximum;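 further: LDH released into supernatant as membrane damage marker via resorufin fluorescence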)
How it was run: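 Membrane-integrity loss is quantified by LDH in supernatant after five days of exposure of migrating, differentiating human fetal NPC spheres; seven serially diluted concentrations are tested with DMSO kept at or below 0.1%.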

[29] = IUF_NPC2-5_cell_number_120hr: Cell Number Assessment at 120 hours in the Leibniz Research Institute for Environmental Medicine (IUF) Neural Progenitor Cell Migration and Differentiation Assay (NPC2-5) (AID 2284308);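 further: count of Hoechst-stained nuclei in migration zone around plated human neural progenitor spheres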
How it was run: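 Seven-point serial dilutions plus solvent control were applied to plated 0.3 mm hNPC spheres at differentiation start, with medium half-replaced at day 3. Nuclei positive for Hoechst in the migration zone were enumerated at 120 h.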

[30] = IUF_NPC2-5_viability_120hr: Viability Assessment at 120 hours in the Leibniz Research Institute for Environmental Medicine (IUF) Neural Progenitor Cell Migration and Differentiation Assay (NPC2-5) (AID 2284312)
How it was run: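 Human fetal neural progenitor spheres (0.3 mm) plated on poly-D-lysine/laminin in N2 differentiation medium, exposed 120 h with half-medium refresh at day 3. Viability by alamar blue resazurin fluorescence; 7 concentrations, DMSO max 0.1%.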

[31] = IUF_NPC1_cytotoxicity_72hr: Cytotoxicity Assessment at 72 hours in the Leibniz Research Institute for Environmental Medicine (IUF) Neural Progenitor Cell Proliferation Assay (NPC1) (AID 2284332; active means hit-call score of the fitted dose curve at least 0.9, where 1 is the maximum;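 further: rising LDH signal means more cytotoxicity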)
How it was run: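 Readout is fluorescence from LDH-dependent resazurin conversion, sampled from culture medium after compound contact lasting 72 h. Each well holds one 0.25-0.35 mm human progenitor sphere kept at 37C, 5% CO2 with EGF and FGF.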

Measured: AC50

C[C@@H]1C[C@H]2[C@@H]3CCC4=CC(=O)C=C[C@]4(C)[C@@]3(F)[C@@H](O)C[C@]2(C)[C@@]1(O)C(=O)CO
active: [5] 90.1 nM | [9] 21.1 µM | [28] 24 nM
inactive: all other assays above
